Measurements: PubChem BioAssay (NCATS)
“And” between values parts separate entries of the source, which are not always exact repeats. Identical values can stand only once. Inconclusive results are not listed.

Assay: qHTS Assay for Lipid Storage Modulators (AID 1519)
Conditions: Drosophila S3 cells, BODIPY lipid droplet/cell ratio, laser cytometry; measured here: lipid channel max response; cells loaded with oleic acid
In short: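 Cells seeded at 5,000 per well were treated with compounds over a concentration series and loaded with oleic acid (400 uM, as added). Lipid droplet fluorescence (488 nm excitation, 500-530 nm channel) was read by laser-scanning cytometry and normalized to 20 uM Triacsin C.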

Which max response does the source give for `CN1CCC(=C2c3ccccc3CCc3sccc32)CC1` here?
The max response was -11.1% and 14.8%.

With `Cc1c(OCC(F)(F)F)ccnc1CS(=O)c1nc2ccccc2[nH]1` (stereo not given) as the compound, how does the max response read?
Its max response is -17.5% and 9.62%.

With `c1ccc2[nH]c(-c3cscn3)nc2c1` as the compound, how does the max response read?
Its max response is -10.4%.

Which max response does the source give for `Nc1nc(Cl)nc2c1ncn2[C@H]1C[C@H](O)[C@@H](CO)O1` here?
Its max response is -3.39%.

With `Nc1cc(C(Cl)=C(Cl)Cl)c(S(N)(=O)=O)cc1S(N)(=O)=O` as the compound, how does the max response read?
Its max response is 2.6% and 13.2%.

With `O=C1NC(=O)C(c2ccccc2[N+](=O)[O-])=C1Nc1ccc(O)c(Cl)c1` as the compound, how does the max response read?
Its max response is -39.8%.

Which max response does the source give for `Cc1ncc([N+](=O)[O-])n1CC(C)O` (stereo not given) here?
Its max response is 12.9%.

Which max response does the source give for `CS(=O)(=O)OCCCCOS(C)(=O)=O` here?
Its max response is 11.4%.

With `Nc1ccc(S(N)(=O)=O)cc1` as the compound, how does the max response read?
Its max response is -9.48% and 32.6%.

Which max response does the source give for `NS(=O)(=O)c1cc(C(=O)O)c(NCc2ccco2)cc1Cl` here?
The max response was -4.2%.

With `CCc1nc(N)nc(N)c1-c1ccc(Cl)cc1` as the compound, how does the max response read?
Its max response is -10.2% and 22.1%.

With `O=C(O)c1cccnc1Nc1cccc(C(F)(F)F)c1` as the compound, how does the max response read?
The max response was -3.91% and 60.1%.

Which max response does the source give for `CCN(CC)C(=S)SSC(=S)N(CC)CC` here?
Its max response is -17%.

For `COc1ccc2cc([C@H](C)C(=O)O)ccc2c1`, which max response is on record?
The max response was 5.84% and -5.9% and 56%.

With `O=C(O)c1cc(=O)c2c(OCC(O)COc3cccc4oc(C(=O)O)cc(=O)c34)cccc2o1` as the compound, how does the max response read?
The max response was 8.64% and 34.9%.

With `O=c1c(O)c(-c2ccc(O)cc2O)oc2cc(O)cc(O)c12` as the compound, how does the max response read?
The max response was 19%.

Which max response does the source give for `CCCc1cc(=O)[nH]c(=S)[nH]1` here?
Its max response is 5.94% and 25.3%.

Which max response does the source give for `COc1cc(OC)c(C(=O)CCCN2CCCC2)c(OC)c1` here?
Its max response is -9.82%.

For `COc1c2occc2cc2ccc(=O)oc12`, which max response is on record?
Its max response is 1.14%.

For `Cc1cc2cc3c(C)cc(=O)oc3c(C)c2o1`, which max response is on record?
Its max response is -6.06%.

Which max response does the source give for `NC(=NCc1ccccc1)NC(=O)c1nc(Cl)c(N)nc1N` here?
Its max response is -4.9% and 26.9%.

Which max response does the source give for `NCCCCNCCCN` here?
Its max response is 8.54%.

Which max response does the source give for `O=C(O)c1cn(-c2ccc(F)cc2)c2cc(N3CCNCC3)c(F)cc2c1=O` here?
The max response was 20.1%.

Which max response does the source give for `CC(=O)Nc1ccc(O)cc1` here?
Its max response is -12.8% and -10.2% and 7.7%.

With `Cc1ccc(C)c(OCCCC(C)(C)C(=O)O)c1` as the compound, how does the max response read?
The max response was 8.2%.
